Where “and” joins values, the source holds several entries; their conditions need not be identical. Equal values may be shown once. About 83,000 compounds went through this panel and 20% of them were active in at least one assay; those are over-represented in the sample as a whole.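 The test compound was applied at a single concentration to cells in 96-well plates for 48 hours, and percent growth was recorded.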 Where a structure was tested more than once in an assay, its records may differ in their call. Calls of active or inactive are those of the source.
System: SR leukemia
Test: NCI-60 one-dose screen, 48 h (100 = growth as untreated, 0 = no growth, -100 = all killed)
Conditions: 10 µM
Procedure: Growth inhibition of the SR human tumor cell line is measured as a screen for anti-cancer activity. Cells are grown in 96 well plates and exposed to the test compound for 48 hours. Compounds are tested at a single concentration, which is 10^-5 M for most compounds. The reported endpoint is percent growth (GI% or GIPRCNT), where numbers from 0 - 100% represent growth inhibition, and numbers from -100% - 0 represent cell death. For example, a value of 40 represents 60% growth inhibition. A value of 0 means no net growth occurred over the course of the experiment. A value of -40 indicates 40% of cells at the beginning of the experiment died by the end of the experiment. A value of -100 means all cells are dead at the end of the experiment.
NCI-60 Human Tumor Cell Lines Screen was performed using the standard one-dose NCI protocol, which is described in more detail at https://dtp.cancer.gov/discovery_development/nci-60/default.htm.
Compounds with GIPRCNT values below 10 were considered active. Activity score was based on GIPRCNT using the following formula: […]
Score is 0 for GIPRCNT values of 100 or above, 50 for GIPRCNT values of 0, and 100 for GIPRCNT values of -100.

SMILES | growth
CN(CCF)/N=N/c1nc[nH]c1C(N)=O | 22.3% (inactive)
CC1=C2C(=C[C@@](C)(COC(=O)c3ccc(S(=O)(=O)F)cc3)[C@@H]2OC(=O)c2ccc(S(=O)(=O)F)cc2)C(=O)[C@](C)(O)C12CC2 | 16.3% (inactive)
CC1=C(CCC=NNC(N)=O)C2=C(C)C3(CC3)[C@@](C)(O)C(=O)C2=C1 | 29.9% (inactive)
CC(C)=CCc1c2c(c(O)c3c1O[C@]14C(=C[C@@H]5C[C@H]1C(C)(C)O[C@@]4(C/C=C(/C)C(=O)O)C5=O)C3=O)C=CC(C)(C)O2 | -3.62% (active)
COc1cc2c(O[C@@H]3OC[C@H](OC(C)=O)[C@H](OC(C)=O)[C@H]3O)c3c(c(-c4ccc5c(c4)OCO5)c2cc1OC)C(=O)OC3 | 2.16% (active)
CCCCCCCCCC(=O)N[C@@](C)(CC)C(=O)N1CCC[C@H]1C(=O)N[C@@H](CC(C)C)C(=O)N[C@@](C)(CC)C(=O)N[C@@H](CCC(N)=O)C(=O)N[C@H](CCC(N)=O)C(=O)NC(C)(C)C(=O)NC(C)(C)C(=O)N[C@@H](CCC(N)=O)C(=O)N[C@H](CC(C)C)C(=O)N[C@H](CO)CC(C)C | -31.3% (active) and 16.2% (inactive)
C/C=C/CC(C)C(O)[C@H](NC(=O)[C@@H]1CCCN1C(=O)C(C)(C)NC(=O)CCCCCCCCC)C(=O)NC(C)(C)C(=O)N[C@@H](CCC(N)=O)C(=O)N[C@H](CCC(N)=O)C(=O)NC(C)(C)C(=O)NC(C)(C)C(=O)N[C@@H](CCC(N)=O)C(=O)N[C@H](CC(C)C)C(=O)N[C@H](CO)CC(C)C (stereo not given in full) | -57.3% (active) and 12.2% (inactive)
C/C=C/CC(C)C(O)[C@H](NC(=O)[C@@H]1CCCN1C(=O)C(C)(C)NC(=O)CCCCCCCCC)C(=O)N[C@@](C)(CC)C(=O)N[C@@H](CCC(N)=O)C(=O)N[C@H](CCC(N)=O)C(=O)NC(C)(C)C(=O)NC(C)(C)C(=O)N[C@@H](CCC(N)=O)C(=O)N[C@H](CC(C)C)C(=O)N[C@H](CO)CC(C)C (stereo not given in full) | -32.1% (active) and 8.34% (active)
C=C1[C@@H](C)C2[C@H](Cc3ccccc3)NC(=O)[C@]23[C@H](OC(C)=O)/C=C/[C@@](C)(O)C(=O)[C@@H](C)C/C=C/[C@H]3[C@@H]1O (stereo not given in full) | 43.2% (inactive)
CC1=C2C(=O)[C@](C)(CO)C=C2C(=O)[C@](C)(O)C12CC2 | 12.8% (inactive)
CC1=C[C@H]2O[C@@H]3C[C@H]4OC(=O)/C=C\C=C\[C@H]([C@@H](C)O)OCC[C@@H](C)[C@H](O)C(=O)OC[C@@]2(CC1)[C@]4(C)[C@]31CO1 | -10.5% (active)
CC1=C2C(=C[C@@](C)(C=O)[C@@H]2O)C(=O)[C@](C)(O)C12CC2 | 14.5% (inactive)
C[C@@H]1C[C@H]2C(=O)O[C@@H](C)C(NC(=O)[C@H](Cc3cc(F)cc(F)c3)NC(=O)Nc3ccc(OS(=O)(=O)F)cc3)C(=O)N3CCC[C@H]3C(=O)N3CCO[C@H](C)[C@H]3C(=O)N[C@@H](CO)C(=O)N2C1 (stereo not given in full) | 25.3% (inactive)
CC(=O)O[C@@H]1[C@@H]2O[C@H]2[C@@](C)(O)C(=O)[C@@H](C)C/C=C/[C@H]2[C@@H]3O[C@]3(C)[C@@H](C)C3[C@H](Cc4ccccc4)NC(=O)[C@@]312 (stereo not given in full) | 60.7% (inactive)
COC(=O)[C@H]1[C@@H](O)[C@@]2(O)c3c(OC)cc(OC)cc3O[C@@]2(c2ccc(OC)cc2)[C@@H]1c1ccccc1 | 13.2% (inactive)
COc1cc2c(cc1OC)[C@@H]1N(CC2)C(=O)c2ccccc2[C@@]1(C)C(=O)O | 117% (inactive)
CC1=C2C(=C[C@@](C)(COS(C)(=O)=O)[C@@H]2O)C(=O)[C@](C)(O)C12CC2 | 2.86% (active)
C[C@@H]1CCC/C=C/[C@H]2C[C@@H](O)C[C@@H]2[C@@H](O)/C=C/C(=O)O1 | 1.7% (active)
C/C=C/CC(C)C(O)[C@H](NC(=O)[C@@H]1CCCN1C(=O)C(C)(C)NC(=O)CCCCCCCCC)C(=O)N[C@@](C)(CC)C(=O)N[C@@H](CCC(N)=O)C(=O)N[C@H](CCC(N)=O)C(=O)NC(C)(C)C(=O)N[C@@](C)(CC)C(=O)N[C@@H](CCC(N)=O)C(=O)N[C@H](CC(C)C)C(=O)N[C@H](CO)CC(C)C (stereo not given in full) | 92% (inactive) and 11.3% (inactive)
N#Cc1nc(-c2ccccc2)oc1N1CCC(S(=O)(=O)F)CC1 | 83.4% (inactive)

SMILES | growth
COc1cc(OC)c(S(=O)(=O)N(CCCl)CCCl)cc1C(=O)/C=C/c1ccc(Cl)cc1 | 10.1% (inactive)
CN1C(=O)[C@]23SSC1(C)C(=O)N2[C@H]1Nc2ccccc2C1([C@@]12c4ccccc4N[C@@H]1N1C(=O)C4(C)SS[C@]1(C(=O)N4C)[C@H]2O)[C@@H]3O (stereo not given in full) | 0.169% (active)
COc1cc(C)c(-c2ccc(OC)c(=O)cc2C)c(OC)c1OC | 9.85% (active) and 89.4% (inactive)
CC(=O)O[C@@H]1C[C@H]2O[C@@H]3C=C(C)CC[C@]3(C)[C@]1(C)[C@]21CO1 | 0.874% (active)
O=C(CCCc1ccc(N(CCCl)CCCl)cc1)OCc1ccccc1 | 42.2% (inactive)
Cc1ccc(CNc2nc3ccc(OC/C(=C/F)CN)cc3o2)cn1 | 101% (inactive)
CCC(C)[C@H]1C(=O)O[C@H](C(C)C)C(=O)N(C)[C@@H](C(C)C)C(=O)O[C@H](C(C)C)C(=O)N(C)[C@@H](C(C)C)C(=O)O[C@H](C(C)C)C(=O)N1C (stereo not given in full) | 8.09% (active)
COc1cc2c(O[C@@H]3OC[C@H](O)[C@H](O)[C@H]3O)c3c(c(-c4ccc5c(c4)OCO5)c2cc1OC)C(=O)OC3 | 14.5% (inactive)
COc1cccc2c1cc([N+](=O)[O-])c1c(C(=O)O)cc3c(c12)OCO3 | 106% (inactive)
C/C=C\C(=O)O[C@@H]1CC2O[C@@H]3C=C(C)C(=O)C[C@]3(C)[C@]1(C)[C@]21CO1 | -13.1% (active)
C/C=C/CC(C)C(O)[C@H](NC(=O)[C@@H]1CCCN1C(=O)C(C)(C)NC(=O)CCCCCCC)C(=O)N[C@@](C)(CC)C(=O)N[C@@H](CCC(N)=O)C(=O)N[C@H](CCC(N)=O)C(=O)NC(C)(C)C(=O)NC(C)(C)C(=O)N[C@@H](CCC(N)=O)C(=O)N[C@H](CC(C)C)C(=O)N[C@H](CO)CC(C)C (stereo not given in full) | 92.9% (inactive) and 0.907% (active)
CC1=C(CN(O)C(N)=O)C2=C(C)C3(CC3)[C@](C)(O)C(=O)C2=C1 | -4.72% (active)
CC1=C2C(=C[C@@](C)(COC(=O)c3ccc(S(=O)(=O)F)cc3)[C@@H]2O)C(=O)[C@](C)(O)C12CC2 | -0.78% (active)
CC1=C[C@H]2O[C@@H]3C[C@@H](O)[C@](C)([C@@]2(C)CC1)[C@@]31CO1 | 18.1% (inactive)
CC(C)(O)/C=C/C(=O)[C@](C)(O)[C@H]1[C@H](O)C[C@@]2(C)[C@H]3CC=C4[C@@H](C[C@H](O)C(=O)C4(C)C)[C@]3(C)C(=O)C[C@]12C | 8.56% (active)
CC1=C(CN(O)C(N)=O)C2=C(C)C3(CC3)[C@@](C)(O)C(=O)C2=C1 | 67.6% (inactive)
COC1[C@@H]2C[C@H]3C(C)(C)O[C@@](C/C=C(/C)C(=O)O)(C2=O)[C@]32Oc3c(CC=C(C)C)c4c(c(O)c3C(=O)[C@H]12)C=CC(C)(C)O4 (stereo not given in full) | 1.28% (active)
NC1CCc2cc(O)c(O)cc2C1 (stereo not given) | -24.1% (active)
N#Cc1c(-n2c(Br)c(Br)c3cc(Br)ccc32)[nH]c2c(Br)cc(Br)cc12 | 0.987% (active)
CC1=C[C@H]2O[C@@H]3C[C@H]4OC(=O)/C=C\C=C\[C@H]([C@@H](C)O)OCC/C(C)=C/C(=O)OC[C@@]2(CC1)[C@]4(C)[C@]31CO1 | -9.9% (active)

Source: PubChem BioAssay (NCI)
